Assay results taken from paper PMC11006913.

target: HOXD13 (Homo sapiens, UniProt P35453 263-343, T313R); assay: PBM; 200 nM protein, PBS; conditions: dsDNA, one strand shown
Sequence (P35453 263-343 T313R): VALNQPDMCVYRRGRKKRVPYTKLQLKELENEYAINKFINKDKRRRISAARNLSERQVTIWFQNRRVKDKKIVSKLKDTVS

| Sequence | binding signal |
| --- | --- |
| ATCGTAAA | 10.9 upbm affinity estimate (log intensity, higher = more binding, comparable within an allelic series) |
| GTCGTAAA | 10.9 upbm affinity estimate (log intensity, higher = more binding, comparable within an allelic series) |
| GCTATAAA | 10.9 upbm affinity estimate (log intensity, higher = more binding, comparable within an allelic series) |
| CTCATAAA | 11.2 upbm affinity estimate (log intensity, higher = more binding, comparable within an allelic series) |
| CTATTAAA | 11 upbm affinity estimate (log intensity, higher = more binding, comparable within an allelic series) |
| ATAAAACA | 10.7 upbm affinity estimate (log intensity, higher = more binding, comparable within an allelic series) |
| ACAATAAA | 10.9 upbm affinity estimate (log intensity, higher = more binding, comparable within an allelic series) |
| ATCATAAA | 10.8 upbm affinity estimate (log intensity, higher = more binding, comparable within an allelic series) |
| CTATAAAA | 11.1 upbm affinity estimate (log intensity, higher = more binding, comparable within an allelic series) |
| CTAATAAA | 11.2 upbm affinity estimate (log intensity, higher = more binding, comparable within an allelic series) |
| GTTTATTA | 11 upbm affinity estimate (log intensity, higher = more binding, comparable within an allelic series) |
| CGCCACCG | 9.57 upbm affinity estimate (log intensity, higher = more binding, comparable within an allelic series) |
| ATTTTATG | 10.8 upbm affinity estimate (log intensity, higher = more binding, comparable within an allelic series) |
| GCCATAAA | 10.7 upbm affinity estimate (log intensity, higher = more binding, comparable within an allelic series) |
| GTCATAAA | 10.9 upbm affinity estimate (log intensity, higher = more binding, comparable within an allelic series) |
| TCGTAAAA | 11.1 upbm affinity estimate (log intensity, higher = more binding, comparable within an allelic series) |
| TCATAAAA | 11 upbm affinity estimate (log intensity, higher = more binding, comparable within an allelic series) |
| CTCGTAAA | 11.3 upbm affinity estimate (log intensity, higher = more binding, comparable within an allelic series) |
| CCATAAAA | 11 upbm affinity estimate (log intensity, higher = more binding, comparable within an allelic series) |
| CATAAAAG | 10.7 upbm affinity estimate (log intensity, higher = more binding, comparable within an allelic series) |
| AATTTTAT | 10.7 upbm affinity estimate (log intensity, higher = more binding, comparable within an allelic series) |
| ACCATAAA | 10.8 upbm affinity estimate (log intensity, higher = more binding, comparable within an allelic series) |
| ATAATAAA | 10.8 upbm affinity estimate (log intensity, higher = more binding, comparable within an allelic series) |
| CATAAAAC | 10.7 upbm affinity estimate (log intensity, higher = more binding, comparable within an allelic series) |
| ATTTATGA | 10.9 upbm affinity estimate (log intensity, higher = more binding, comparable within an allelic series) |
| TCGTTAAA | 10.8 upbm affinity estimate (log intensity, higher = more binding, comparable within an allelic series) |
| TAATAAAA | 11.1 upbm affinity estimate (log intensity, higher = more binding, comparable within an allelic series) |
| ACTATAAA | 10.9 upbm affinity estimate (log intensity, higher = more binding, comparable within an allelic series) |
| CATAAAAA | 10.7 upbm affinity estimate (log intensity, higher = more binding, comparable within an allelic series) |
